Rows were chosen to be rich in hits. Some 12% of all compounds tested hit in one or more screens of this group.
SARS PLP yeast – qHTS of Yeast-based Assay for SARS-CoV PLP; S. cerevisiae expressing SARS-CoV PLpro, growth rescue; Potency, µM (series often up to 32.9 µM), for inactives: top-dose activity, positive = growth rescue, most hits filed as activators; 330,000 compounds, 0.19% hits; AID 485353, 2010; calls by dose curve; note: 0% is about no effect; nearly all actives have a fitted effect of over 55% in size
Sm TGR inh – qHTS Assay for the Inhibitors of Schistosoma Mansoni Peroxiredoxins. Schistosoma mansoni thioredoxin glutathione reductase (TGR), Q962Y6. purified TGR, DTNB reduction, TNB absorbance 405 nm. Potency, µM (doses to about 114 µM), without a hit: at the highest dose activity change, negative = inhibition, actives largely listed as inhibitors. 360,000 compounds, 3% hits. AID 485364, 2010; note: % is set by controls: 0 for no effect and ±100 for the full control effect; nearly all actives have a fitted effect of over 60% in size
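TGR 20 nM + NADPH 100 uM (dispensed conc.), cpd preinc 15 min RT; start with NADPH (500 uM addition) then DTNB (15 mM addition). Kinetic TNB absorbance, 405 nm filter. Four-parameter Hill fit across titration.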
Pf growth 96h – Primary qHTS for delayed death inhibitors of the malarial parasite plastid, 96 hour incubation. P. falciparum luciferase reporter growth, 96 h. Potency, µM (series often up to 28.7 µM), for the others: at the highest dose activity change, negative = inhibition, most hits filed as inhibitors. 320,000 compounds, 6.9% hits; note: % is set by controls: 0 for no effect and ±100 for the full control effect
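Cell-based qHTS: luciferase-tagged P. falciparum in erythrocytes (2% hematocrit, 0.05% parasitemia final) incubated with compounds for 96 hours, 37 C, 5% CO2; luciferase detection reagent then added and luminescence measured.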
Pf growth 48h – Primary qHTS for delayed death inhibitors of the malarial parasite plastid, 48 hour incubation; P. falciparum luciferase growth in erythrocytes, 48 h; Potency, µM (top dose mostly 28.7 µM), inactives show at the top dose activity change, negative = inhibition, hits mostly inhibitors; 310,000 compounds, 5.9% hits; AID 504832, 2011; note: % is set by controls: 0 for no effect and ±100 for the full control effect
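First compound was added to culture medium, then infected red cells at 0.1% parasitemia and 2% hematocrit (final). After incubation at 37 C under 5% CO2, luciferase detection reagent was dispensed and light output recorded.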
An asterisk follows results filed as active; u = inconclusive; x = not tested or not shown; [ ] = remark or other dose. Unless noted, calls come from the whole dose curve; as a rule, active = well fitted curve in the direction sought with a large enough effect; inconclusive = small, poorly fitted or top-dose-only effect, or another doubt; inactive = no such curve, though single readings can be large; an effect the other way counts as inactive or inconclusive. Potency is the fitted concentration of half-maximal effect.

SMILES	SARS PLP yeast	Sm TGR inh	Pf growth 96h	Pf growth 48h
O=C(/C=C/c1ccccc1Cl)c1ccc(O)cc1	-8%	45µM*	u	52%
O=C(N/N=C/c1ccc(F)cc1)c1ccc(OCc2ccccc2)cc1	0%	3%	3%	u
COC(=O)C1CCN(c2cnccn2)CC1	0%	9%	u	58%
Clc1ccc2c(c1)C(c1ccccc1Cl)=NCc1nnc(N3CCN(CCOc4ccccc4)CC3)n1-2	-4%	0%	9.3µM*	u
C=C(C)C1Cc2nc(N)nc(C)c2C1 (stereo not drawn)	10%	-21%	1%	50%
Cc1cccc(N2CCN(C(=O)CCCn3ncn4c(cc5occc54)c3=O)CC2)c1C	x	1%	x	x
Cc1cccc(NC(=O)CSc2nnc(CSc3nc(C)cc(C)n3)n2Cc2ccco2)c1	4%	14%	15µM*	u
COc1ccc(OCc2ccc(-c3nc(C#N)c(NCc4ccc(F)cc4)o3)o2)cc1	x	2%	x	x
COc1ccc(-c2cc(C)no2)cc1S(=O)(=O)N(C)c1ccc(C)cc1	-2%	5%	u	u
COc1cc(C(C(=O)NC2CCCC2)N(C(=O)c2snc(C(N)=O)c2N)c2ccccc2)cc(OC)c1OC (stereo not drawn)	0%	4%	8.3µM*	u
O=C(NCCn1cccc1)c1cccc2ccccc12	-1%	28µM*	2%	7%
CC(C)C[C@H](NC(=O)[C@@H](Cc1c[nH]c2ccccc12)NC(=O)[C@@H](Cc1ccc(O)cc1)NC(=O)[C@@H](CO)NC(=O)[C@@H](Cc1c[nH]c2ccccc12)NC(=O)C(Cc1cnc[nH]1)NC(=O)C1CCC(=O)N1)C(=O)N[C@@H](CCCN=C(N)N)C(=O)N1CCC[C@@H]1C(=O)NCC(N)=O (stereo partly drawn)	x	x	u	10%
O=C(Cn1c(=O)ccc2cc(S(=O)(=O)N3CCCC3)ccc21)Nc1ccc(Cl)cc1	x	0%	x	x
COCCn1c(CCC(=O)O)ccc1-c1cccs1	0%	14µM*	u	-13%[5.75 µM]
CC1(C(=O)Nc2cccc(C(F)(F)F)c2)Cc2ccccc2C(=O)O1 (stereo not drawn)	x	5%	x	x
Cc1nc2c([nH]1)c(=O)n(C)c(=O)n2Cc1ccco1	x	x	5.4µM*	4%
Cc1cccc(NCc2ccc(N(C)C)cc2)n1	10%	1%	u	44%
CN(C)Cc1cccc([N+](=O)[O-])c1O	0%	7%	23%	2%
Cc1ccc(CN2CC(C(=O)Nc3ncccc3C)CC2=O)cc1 (stereo not drawn)	-2%	-21%	43%	-7%
CCN(CC)CCOC(=O)c1ccc(NC(=O)c2nn(-c3ccc(C)cc3)c(=O)c3c2c2ccccc2n3C)cc1	x	-13%	x	x
Cc1ccc(S(=O)(=O)N2CCC(=O)N(C(COCc3ccc(Cl)cc3)Cc3ccccc3)CC2)cc1 (stereo not drawn)	-26%	-4%	10µM*	12µM*
COc1ccc(C2C=C(C34CC5CC(CC(C5)C3)C4)NC(=S)N2)cc1 (stereo not drawn)	-42%	-2%	12µM*	9.3µM*
Cc1nc2ccc(S(=O)(=O)N(CC(=O)Nc3cccc(F)c3)Cc3ccccc3)cc2s1	x	18%	x	x
COCCN1C(=O)C(=O)/C(=C(/O)c2ccc(S(=O)(=O)N3CCCCC3)cc2)C1c1ccc(O)c(OC)c1 (stereo not drawn)	3%	0%	14%	19%
O=C(NC1=C(NC2CCS(=O)(=O)C2)C(=O)c2ccccc2C1=O)c1ccccc1 (stereo not drawn)	-3%	x	u	1.7µM*
COc1cc(OC)cc(C(=O)Nn2cc(C(=O)Nc3ccccc3F)c3ccccc3c2=O)c1	12%	14%	u	3%
CCn1c(NC(=O)/C=C/c2ccc(F)cc2)nc2ccccc21	-10%	14%	u	12µM*
Cc1cc(NS(=O)(=O)c2ccc(NC(=O)COc3c(C)ccc(C)c3C)cc2)nc(C)n1	x	0%	x	x
O=C(CSc1ccc(-c2ccco2)nn1)NC1CCCCC1	-2%	8.9µM*	46%	20%
COc1ccc(S(=O)(=O)N(CC(=O)NC2CC3CCC2C3)c2ccccc2OC)cc1 (stereo not drawn)	-3%	-10%	18%	u
